Where “and” joins values, the source holds several entries; their conditions need not be identical. Equal values may be shown once. Results filed as inconclusive are left out. Where a structure was tested more than once in an assay, its records may differ in their call. Calls of active or inactive are those of the source. Unless noted, calls come from the whole dose curve; as a rule, active = well fitted curve in the direction sought with a large enough effect in the repeat runs; inconclusive = weak or mixed curves; inactive = no such curve, though single readings can be large; an effect the other way counts as inactive or inconclusive.

Experiment [1] deals with Thyrotropin receptor (Homo sapiens) (UniProt P16473). In words: qHTS assay to identify small molecule agonists of the thyroid stimulating hormone receptor (TSHR) signaling pathway (AID 1224843; calls by dose curve; note: nearly all actives have a fitted effect of over 45% in size; note: potency is the fitted concentration of half-maximal effect). Put shortly: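 HEK293 cells stably bearing the thyrotropin receptor were plated at 800 cells/well and challenged with compound (30 min, RT). Accumulated cAMP was quantified via cAMP-d2 competing for cryptate-tagged antibody.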
Sequence of Thyrotropin receptor (Homo sapiens) (P16473 whole entry, looked up): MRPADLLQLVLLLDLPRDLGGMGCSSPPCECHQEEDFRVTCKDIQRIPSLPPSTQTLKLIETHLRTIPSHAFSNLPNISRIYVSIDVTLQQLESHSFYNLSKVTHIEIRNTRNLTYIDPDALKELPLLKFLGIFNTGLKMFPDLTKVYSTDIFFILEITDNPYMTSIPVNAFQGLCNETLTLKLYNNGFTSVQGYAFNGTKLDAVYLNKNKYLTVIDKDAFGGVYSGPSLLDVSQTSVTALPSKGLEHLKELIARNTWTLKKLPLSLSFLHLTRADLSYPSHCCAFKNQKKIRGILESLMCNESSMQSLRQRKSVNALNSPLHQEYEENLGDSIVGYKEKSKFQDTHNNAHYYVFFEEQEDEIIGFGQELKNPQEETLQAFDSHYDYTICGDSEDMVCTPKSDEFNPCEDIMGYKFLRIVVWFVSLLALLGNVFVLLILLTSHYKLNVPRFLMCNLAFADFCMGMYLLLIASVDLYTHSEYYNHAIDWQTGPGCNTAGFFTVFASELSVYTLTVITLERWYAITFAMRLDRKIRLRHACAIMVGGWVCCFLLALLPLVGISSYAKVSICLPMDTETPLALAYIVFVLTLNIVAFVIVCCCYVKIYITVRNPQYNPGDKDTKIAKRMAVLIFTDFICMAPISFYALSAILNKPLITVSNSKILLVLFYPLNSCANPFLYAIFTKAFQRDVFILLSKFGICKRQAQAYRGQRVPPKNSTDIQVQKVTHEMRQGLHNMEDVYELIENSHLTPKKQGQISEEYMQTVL
On the technique in general: In qHTS, concentration-response curves come from the screen itself.

A short description of experiment [2]: qHTS assay to identify small molecule agonists of the hypoxia (HIF-1) signaling pathway - cell viability counter screen (AID 1224844; calls by dose curve; note: nearly all actives have a fitted effect of over 50% in size; note: potency is the fitted concentration of half-maximal effect). The method, boiled down: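 Tox21 10K compounds were added to HRE-bla ME-180 cells (0.5% dialyzed FBS) and incubated 17 hrs at 37C; ATP-based CellTiter-Glo luminescence then reported cell viability in the same wells.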
Experiment [3] is described as follows: qHTS assay to identify small molecule agonists of H2AX (AID 1224845; active = well fitted activation curve with a large enough effect in the signal ratio in the repeat runs, not every such curve was filed as active; the % refers to the signal ratio; note: potency is the fitted concentration of half-maximal effect). Put shortly:
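Phospho-H2AX Ser139 measured by HTRF (ex 320 nm; em 665 and 620 nm) after 24 hr antibody incubation. Compounds, 15 concentrations, 0.76% DMSO, were applied to CHO-K1 cells for 3hr at 37C before lysis.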

Experiment [4] can be described thus: qHTS RealTime-Glo MT Cell Viability Assay in HepG2 cells - 24 hour (AID 1224867). Note: nearly all actives have a fitted effect of over 50% in size. Note: potency is the fitted concentration of half-maximal effect. The method, boiled down:
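HepG2 suspension premixed with RealTime-Glo reagents is plated at 600 cells per well and left 5 h at 37 C/5% CO2. Compounds in DMSO then go in, and bioluminescence reflecting viable cell number is recorded over 40 h.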

Experiment [5] is described as follows: qHTS RealTime-Glo MT Cell Viability Assay in HEK293 cells - 32 hour (AID 1224868). Note: nearly all actives have a fitted effect of over 50% in size. Note: potency is the fitted concentration of half-maximal effect. The method, boiled down:
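Reads taken at 0, 8, 16, 24, 32 and 40 h from the same wells. HEK293 cells (600/well) carried RealTime-Glo reagents from seeding, with compound added after a 5 h settle at 37 C.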

Experiment [6] in a line: A CellTox Green Cytotoxicity Assay to monitor cytotoxicity in HEK293 cells - 0 hour (AID 1224869). Note: nearly all actives have a fitted effect of over 50% in size. Put shortly: (§1)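 Cytotoxicity was tracked continuously in HEK293 cells by a DNA-binding dye excluded from viable cells. Compounds were transferred in DMSO 5 h after seeding; fluorescence was recorded at intervals up to 40 h.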
Experiment [7] is described as follows: qHTS RealTime-Glo MT Cell Viability Assay in HepG2 cells - 40 hour (AID 1224870). Note: nearly all actives have a fitted effect of over 50% in size. Note: potency is the fitted concentration of half-maximal effect. The method, boiled down:
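Real-time viability: cells seeded at 600 per well together with NanoLuc and cell-permeant prosubstrate, compounds added after 5 h incubation. Luminescence tracked at 0, 8, 16, 24, 32 and 40 h of exposure.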

Experiment [8] in a line: qHTS assay to identify small molecule agonists of the constitutive androstane receptor (CAR) signaling pathway - cell viability counter screen (AID 1224836). Note: nearly all actives have a fitted effect of over 45% in size. Note: potency is the fitted concentration of half-maximal effect. The method, boiled down:
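23 h treatment, 37 C, 5% CO2. Cell line: HepG2 stably expressing hCAR with a CYP2B6-2.2kb construct. Co-treatment: PK11195, 0.75 uM final. Read-out: CellTiter-Fluor fluorescence intensity.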

Experiment [9] is described as follows: qHTS assay to identify small molecule antagonists of the constitutive androstane receptor (CAR) signaling pathway - cell viability counter screen (AID 1224837). Note: nearly all actives have a fitted effect of over 45% in size. Note: potency is the fitted concentration of half-maximal effect. The method, boiled down: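 Multiplexed cytotoxicity read-out for the CAR antagonist screen: double-stable HepG2-CYP2B6-hCAR cells co-treated with 50 nM CITCO (final) and compound over 15 concentrations, incubated 23 hr, then assessed by CellTiter-Fluor fluorescence.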

Experiment [10] deals with Nuclear receptor subfamily 1 group I member 3 (Homo sapiens) (UniProt Q14994). Kind of experiment: qHTS assay to identify small molecule antagonists of the constitutive androstane receptor (CAR) signaling pathway (AID 1224838). Note: nearly all actives have a fitted effect of over 40% in size. Note: potency is the fitted concentration of half-maximal effect. Put shortly: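 Compounds were titrated across 15 concentrations onto HepG2 cells double-stably expressing hCAR and a CYP2B6-2.2kb reporter, together with 50 nM CITCO (final). After 24 h at 37 C, luciferase activity was measured by luminescence.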
Sequence of Nuclear receptor subfamily 1 group I member 3 (Homo sapiens) (Q14994 whole entry, looked up): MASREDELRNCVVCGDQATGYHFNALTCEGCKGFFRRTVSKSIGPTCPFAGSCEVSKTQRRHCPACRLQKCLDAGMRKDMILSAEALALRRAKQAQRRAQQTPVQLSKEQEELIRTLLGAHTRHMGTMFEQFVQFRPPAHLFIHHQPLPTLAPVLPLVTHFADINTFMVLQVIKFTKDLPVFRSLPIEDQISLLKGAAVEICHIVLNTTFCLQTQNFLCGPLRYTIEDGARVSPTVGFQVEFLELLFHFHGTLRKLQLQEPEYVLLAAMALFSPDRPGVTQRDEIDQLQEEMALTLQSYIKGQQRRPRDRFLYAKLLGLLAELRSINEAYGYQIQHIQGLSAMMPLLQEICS

The target is the same in experiment [11]. In words: qHTS assay to identify small molecule agonists of the constitutive androstane receptor (CAR) signaling pathway (AID 1224839). Note: nearly all actives have a fitted effect of over 15% in size. The method, boiled down:
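Compounds tested at 15 concentrations on HepG2 cells stably harbouring hCAR and CYP2B6-2.2kb reporter constructs, co-treated with PK11195 (0.75 uM final), 24 h at 37 C; luminescent reporter signal quantified.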

Experiment [12] is described as follows: qHTS assay to identify small molecule antagonists of the estrogen related receptor signaling pathway with the pleiotropic PPARgamma coactivator (PGC) from Tox21 10K library - cell viability counter screen (AID 1224840; active = well fitted cell-killing curve with a large enough effect in the repeat runs, not every such curve was filed as active; note: nearly all actives have a fitted effect of over 40% in size; note: potency is the fitted concentration of half-maximal effect). The method, boiled down: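 Step one, plate 2,000 PGC/ERR cells per well; step two, incubate 6 h at 37 C/5% CO2; step three, pin-transfer compounds; step four, incubate 17.5 h; step five, add CellTiter-Fluor and read fluorescence after 30 min.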

Experiment [13] is described as follows: qHTS assay to identify small molecule agonists of the hypoxia (HIF-1) signaling pathway (AID 1224846; active = well fitted activation curve with a large enough effect in the signal ratio in the repeat runs, not every such curve was filed as active; the % refers to the signal ratio). The method, boiled down: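 Steps: seed ME-180 HRE-bla cells (2,000/well, 0.5% dialyzed FBS); incubate 5 hrs at 37C; pin-transfer compounds or DMSO; incubate 17 hrs; add LiveBLAzer B/G substrate CCF4-AM; measure reporter activation by FRET.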
A short description of experiment [14]: qHTS assay to identify small molecule agonists of H2AX - cell viability counter screen (AID 1224847; calls by dose curve; note: nearly all actives have a fitted effect of over 30% in size; note: potency is the fitted concentration of half-maximal effect). Put shortly: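 Compounds tested at 15 concentrations were incubated 3 hr at 37C with wild-type CHO-K1 cells; cellular ATP-based luminescence (CellTiter-Glo) indicated viability.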
Experiment [15] is described as follows: qHTS assay to identify small molecule agonists of the estrogen related receptor signaling pathway with the pleiotropic PPARgamma coactivator (PGC) from Tox21 10K library (AID 1224842). Note: nearly all actives have a fitted effect of over 15% in size. Note: potency is the fitted concentration of half-maximal effect. Put shortly: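 Luminescence from One-Glo (30 min, room temperature) measured after PGC/ERR cells had 18 h at 37 C with pinned compound (23 nL in DMSO). Cells had been seeded at 2,000 per well and pre-incubated 6 h.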

Experiment [16] is described as follows: qHTS assay to identify small molecule antagonists of the estrogen related receptor (ERR) signaling pathway from Tox21 library (AID 1224848). Note: nearly all actives have a fitted effect of over 50% in size. Note: potency is the fitted concentration of half-maximal effect. Put shortly: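 Reading was by luminescence 30 min after ONE-Glo addition. Before that, ERR cells at 2,000 per well had rested 6 h at 37 C/5% CO2 and then received pin-tooled compounds in DMSO for 18 h at 37 C.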
A short description of experiment [17]: qHTS assay to identify small molecule agonists of the estrogen related receptor (ERR) signaling pathway from Tox21 library (AID 1224849; calls by dose curve; note: nearly all actives have a fitted effect of over 15% in size). Conditions: ERR reporter cell line, ONE-Glo luciferase, 18 h. Put shortly: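 Agonist signal is luciferase luminescence from an ERR reporter cell line treated 18 h at 37 C with DMSO-dissolved compounds, read 30 min after ONE-Glo addition at room temperature.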

Experiment [18] in a line: A CellTox Green Cytotoxicity Assay to monitor cytotoxicity in HEK293 cells - 40 hour (AID 1224871). Note: nearly all actives have a fitted effect of over 45% in size. Note: potency is the fitted concentration of half-maximal effect. The method, boiled down:
as §1

The nature of experiment [19]: qHTS assay to identify small molecule antagonists of the estrogen related receptor signaling pathway with the pleiotropic PPARgamma coactivator (PGC) from Tox21 10K library (AID 1224841; call rule not given here; note: potency is the fitted concentration of half-maximal effect). The method, boiled down:
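Antagonism in this quantitative HTS is taken from loss of luciferase signal in PGC/ERR cells. Cells (2,000/well) are treated with compounds in DMSO after a 6 h settling period and read by One-Glo luminescence after 18 h.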
% is set by controls: 0 for no effect and ±100 for the full control effect.

Consider `CC/C(=C(\c1ccccc1)c1ccc(OCCN(C)C)cc1)c1ccccc1`, for which the Potency entry in experiment [1] and in [6] was “inactive” each time. The Potency was 24.8 µM (active) [middle of 4 runs] in experiment [2]; 50.5 µM (active) in experiment [3]; 38.9 µM (active) [middle of 4 runs] in experiment [4]; 22.1 µM (active) [middle of 5 runs] in experiment [5]; 24.5 µM (active) [middle of 4 runs] in [7].

In the case of `COc1ccc(OC(F)(F)F)cc1CN[C@H]1CCCN[C@H]1c1ccccc1`, the Potency in experiment [8] is 61.1 µM (active); in [9], 54.5 µM (active); in experiment [10], 54.5 µM (active); in experiment [12], 54.5 µM (active); in experiment [14] it was 113 µM (active); in experiment [4], 54.9 µM (active). Moreover, in experiment [7], the Potency is 54.9 µM (active). Also, the Potency result in experiment [11] and in experiment [6] was “inactive” in each case. The call in experiment [13] was inactive.

In the case of `CCCCCCCC(=O)OCC(COC(=O)CCCCCCC)OC(=O)CCCCCCC`, the Potency entry in experiment [8], in experiment [9], in experiment [12], in [1], in experiment [3] and in experiment [14] was “inactive” in each case. Moreover, the Potency entry in experiment [4], in [6] and in [7] was “inactive” in each case. Also, the compound was classed as inactive in experiment [13].

Consider `Cn1c(=O)c2c(ncn2C)n(C)c1=O`, for which the Potency entry in [10], in experiment [11], in [12], in experiment [15], in experiment [2] and in experiment [3] was “inactive” throughout. The Potency result in [14], in [4], in experiment [5], in [6], in experiment [7] and in experiment [18] was “inactive” in each case. Moreover, the outcome in experiment [13] was inactive. Moreover, the Potency in experiment [16] is 61.9 µM (active) and inactive. In addition, the activity change, positive = activation was 0.592% (inactive) in [17] (at 42.5 µM (top of the series)); -33.2% (inactive) and 0.518% (inactive) in [17] (at 92.4 µM (top of the series)).

For `O=C1c2c(O)cccc2Cc2cccc(O)c21`, the Potency entry in [8], in [9], in experiment [12], in [1], in experiment [2] and in experiment [3] was “inactive” in each case. In addition, the Potency result in experiment [4], in experiment [6] and in experiment [7] was “inactive” each time.

Take `CC(C)NCC(O)c1ccc(O)c(O)c1` (stereo not drawn): the Potency entry in [8], in [9], in experiment [12], in experiment [19], in experiment [16] and in [4] was “inactive” each time. The Potency entry in experiment [6], in experiment [7] and in [18] was “inactive” each time. In addition, the Potency was 5.4 nM (active) and 8.6 nM (active) and inactive in [15]; 7.6 nM (active) and 4.9 nM (active) and 11.9 nM (active) in experiment [1]. For the same compound, the activity change, positive = activation was 7.23% (inactive) in [17] (at 42.5 µM (top of the series)); 4.56% (inactive) and 1.6% (inactive) in experiment [17] (at 92.4 µM (top of the series)).

Consider `CNNCc1ccc(C(=O)NC(C)C)cc1`, for which the Potency result in [8], in experiment [9], in experiment [10], in experiment [12], in experiment [1] and in experiment [2] was “inactive” in each case. For the same compound, the Potency entry in experiment [3], in experiment [4], in experiment [6], in [7] and in [18] was “inactive” each time. In addition, in experiment [13], the call was inactive.

With `O=c1[nH]cc(F)c(=O)[nH]1`, the Potency in experiment [12] was 44.9 µM (active) and inactive; in experiment [2] it was 10.1 µM (active) and inactive; in [18], 50.8 µM (active) and inactive. In addition, the Potency entry in experiment [1], in [3], in experiment [14], in experiment [4], in experiment [5] and in experiment [6] was “inactive” each time. The Potency result in [7] is “inactive”.

As to `C1=CC2C3C=CC(C3)C2C1` (stereo not drawn), the Potency entry in [9], in [11], in [12], in experiment [15], in [3] and in experiment [16] was “inactive” each time. In addition, the Potency result in experiment [4] and in [7] was “inactive” in each case. Moreover, the Potency in experiment [19] was 60 µM (active). In experiment [13], the outcome was inactive. Further, in [17] (at 92.4 µM (top of the series)), the activity change, positive = activation was -1.35% (inactive).

For the origin of these results see PubChem BioAssay (Tox21).
